Screening results from PubChem.
Sampled rows, rich in hits. Any-hit rate of the full collection: about 12%.
G9a block = inhibitors of human histone lysine methyltransferase G9a | Q96KQ7 | G9a H3K9 monomethylation, AlphaScreen, 2 h | Potency, µM (doses to about 102 µM), for inactives: top-dose activity, negative = inhibition, actives largely listed as inhibitors | 350,000 compounds, 8.8% hits; also: potency is read from the fitted curve at half-maximal effect; % is scaled to controls: 0 for no effect and ±100 for the full control effect; nearly all actives have a fitted effect of over 75% in size
Target sequence (Q96KQ7 913-1193 limits assumed): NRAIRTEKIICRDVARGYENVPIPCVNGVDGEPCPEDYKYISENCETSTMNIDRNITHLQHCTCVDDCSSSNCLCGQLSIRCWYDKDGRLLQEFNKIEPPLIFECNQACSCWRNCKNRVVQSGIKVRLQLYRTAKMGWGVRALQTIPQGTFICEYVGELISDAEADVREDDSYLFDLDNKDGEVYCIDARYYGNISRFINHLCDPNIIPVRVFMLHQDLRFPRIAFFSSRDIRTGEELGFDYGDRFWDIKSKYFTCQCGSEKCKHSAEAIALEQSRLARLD
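Chemiluminescent proximity detection of H3K9 monomethylation, read after 10 min bead incubation in the dark. Reaction: 20 nM G9a, 500 nM biotin-H3K9 peptide, 20 uM SAM cofactor, 2 h, room temperature, following 15 min enzyme-compound preincubation.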
JMJD2A Tudor = JMJD2A Tudor domain (human) inhibition. O75164. Potency, µM (doses to about 114 µM), for the others: at the top dose activity change, negative = inhibition, actives largely listed as inhibitors. AlphaScreen JMJD2A-Tudor / H3K4me3 peptide binding. 390,000 compounds, 4.4% hits; also: potency is read from the fitted curve at half-maximal effect; % is scaled to controls: 0 for no effect and ±100 for the full control effect; nearly all actives have a fitted effect of over 50% in size
PI5P4K alpha inh = inhibitors of human PI5P4K alpha; P48426; PI5P4Kalpha enzyme, ADP-Glo luminescence, 60 min; stronger effect = lower value; max response, %; 330,000 compounds, 1.2% hits; AID 652105; active = max response of -50% or lower; inconclusive = between -30% and -50%; inactive = -30% or higher; also: value at the top dose of about 77 µM; % is scaled to controls: 0 for no effect and ±100 for the full control effect
Target sequence (P48426 whole entry, looked up): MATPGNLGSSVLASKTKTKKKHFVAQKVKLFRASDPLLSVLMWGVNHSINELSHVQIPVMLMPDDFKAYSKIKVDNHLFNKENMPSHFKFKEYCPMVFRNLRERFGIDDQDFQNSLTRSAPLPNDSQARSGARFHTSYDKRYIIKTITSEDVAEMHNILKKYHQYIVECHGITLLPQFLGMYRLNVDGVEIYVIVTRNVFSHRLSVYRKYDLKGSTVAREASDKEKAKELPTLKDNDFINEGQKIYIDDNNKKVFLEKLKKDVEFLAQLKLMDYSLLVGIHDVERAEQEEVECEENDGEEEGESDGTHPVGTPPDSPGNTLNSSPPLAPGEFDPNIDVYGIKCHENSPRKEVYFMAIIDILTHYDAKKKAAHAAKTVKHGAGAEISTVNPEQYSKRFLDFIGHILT
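Human PI5P4Kalpha with substrate in 0.038 M HEPES pH 7.4, 0.28 mM EGTA, 0.1% CHAPS, 5% DMSO; reaction started with 5 microM ATP (final), 60 min at room temperature. ADP formed read by ADP-Glo luminescence.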
HP1b binding inh = inhibitors of HP1-beta chromodomain binding to methylated histone tails | P83916 | 390,000 compounds, 0.56% hits | AlphaScreen HP1-beta / biotin-H3K9me3 peptide binding | Potency, µM (highest dose often 114 µM), inactives show top-dose activity change, negative = inhibition, hits mostly inhibitors | AID 540317; also: potency is read from the fitted curve at half-maximal effect; nearly all actives have a fitted effect of over 70% in size
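Compound inhibition of the preformed complex between 50 nM HP1-beta and 50 nM biotinylated H3K9me3 peptide was read by AlphaScreen. Buffer was PBS pH 7.4 with 0.01% Tween-20. Incubations ran 30 min at room temperature, with 10 ug/mL donor/acceptor beads.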
BAZ2B block = BAZ2B (human) inhibition. Q9UIF8. AlphaScreen BAZ2B-H3K14Ac peptide displacement. Potency, µM (titrated, usually from 114 µM), inactives show at the top dose activity change, negative = inhibition, most hits filed as inhibitors. 360,000 compounds, 4.4% hits; also: potency is read from the fitted curve at half-maximal effect; % is scaled to controls: 0 for no effect and ±100 for the full control effect; nearly all actives have a fitted effect of over 60% in size
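Complex of BAZ2B and biotin-H3K14Ac (50 nM apiece) forms over 30 min at RT, then faces library compounds up to 110 uM for another 30 min; AlphaScreen beads added, 20 min dark incubation, luminescence read.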
PLK1 PBD block = inhibitors of human PLK1 polo-box domain binding. P53350. Plk1 PBD binding of FITC phosphopeptide, fluorescence polarization. Potency, µM, without a hit: max response, negative = inhibition, actives largely listed as inhibitors. 360,000 compounds, 2.8% hits. AID 720504; also: potency is read from the fitted curve at half-maximal effect; series mostly up to about 57 µM; % is scaled to controls: 0 for no effect and ±100 for the full control effect; nearly all actives have a fitted effect of over 65% in size
* = called active by the depositor; [ ] = another dose, or the depositor's remark. Unless noted, calls follow the shape of the dose curve; as a rule, active = well fitted curve in the direction sought with a large enough effect; inconclusive = small, poorly fitted or top-dose-only effect, or another doubt; inactive = no such curve, though single readings can be large; an effect the other way counts as inactive or inconclusive.

`CC(C)C(NC(=O)c1c(F)cccc1F)C(=O)NCc1ccc(S(=O)(=O)N2CCOCC2)cc1` (centres undefined) gave G9a block 37.0%[12.7 µM], JMJD2A Tudor 5.1%, PI5P4K alpha inh -4.8, HP1b binding inh 53.8%, BAZ2B block 8.6% and PLK1 PBD block 3.5%.
COc1cc(C(C)=O)ccc1OCC(=O)N1CCC(Cc2ccccc2)CC1 was read as PI5P4K alpha inh -4.9 and PLK1 PBD block -6.7%.
`Cc1ccc(C)c(/C=C/C(=O)c2ccccc(=O)c2O)c1` gave G9a block 44.7µM*, JMJD2A Tudor inconclusive, PI5P4K alpha inh -21.2, HP1b binding inh -25.9%, BAZ2B block 56.2µM* and PLK1 PBD block inconclusive.
For Cn1cccc1/C=N/n1c(-c2ccc(C(C)(C)C)cc2)n[nH]c1=S the results were G9a block 7.94µM*, JMJD2A Tudor 50.1µM*, PI5P4K alpha inh 4.4, HP1b binding inh 50.1µM*, BAZ2B block 44.7µM* and PLK1 PBD block inconclusive.
For Cc1nc2c(c(SCC(=O)Nc3ccccc3C(F)(F)F)n1)CCC2 the results were G9a block 6.5%[59 µM], JMJD2A Tudor 5.6%, HP1b binding inh 40.9% and BAZ2B block -2.5%.
Screening CN1CN(C)C(c2ccncc2)=C1c1ccncc1 returned G9a block 39.8µM*, JMJD2A Tudor -7.0%, PI5P4K alpha inh 7.9, HP1b binding inh 21.7%, BAZ2B block -8.6% and PLK1 PBD block -1.1%.
`CC(C)(C)c1ccc(S(=O)(=O)NCc2ccc3c(c2)CCN3C(=O)c2ccccc2)cc1` gave G9a block -4.0%[59 µM], JMJD2A Tudor -18.8%, HP1b binding inh 16.4%[57 µM] and BAZ2B block 0.3%.
For COC(=O)c1ccc(N2CCCCC2)c(N)c1 the results were JMJD2A Tudor -12.7%, PI5P4K alpha inh 4.0, HP1b binding inh 25.9%, BAZ2B block -15.2% and PLK1 PBD block -5.2%.
CN(C)CCC(=O)c1ccc(Cl)cc1 was read as G9a block 6.31µM*, JMJD2A Tudor -7.9%[57.1 µM], PI5P4K alpha inh 1.5, HP1b binding inh 17.5%, BAZ2B block -2.6% and PLK1 PBD block 4.23µM*.
COc1ccc(NC(=O)CSc2oc(-c3cccs3)nc2S(=O)(=O)c2ccc(Br)cc2)c(OC)c1 was read as G9a block inconclusive, JMJD2A Tudor -18.4%, HP1b binding inh 14.5% and BAZ2B block -35.3%.
Screening COc1cccc(/C=C/C(=O)c2ccc(NC3=NCCCS3)cc2)c1 returned G9a block 44.7µM*, JMJD2A Tudor inconclusive, PI5P4K alpha inh -8.9, HP1b binding inh -9.4%, BAZ2B block inconclusive and PLK1 PBD block -7.7%.
Screening COc1cccc(NC(=O)Cn2c(=O)n(-c3ccc(C)cc3)c(=O)c3ccc(C(=O)NCc4ccco4)cc32)c1 returned G9a block 25.6%[59 µM], JMJD2A Tudor -21.3% and HP1b binding inh 50.9%.
For CN(C)CCCN1c2ccccc2Sc2ccc(C(F)(F)F)cc21 the results were G9a block -7.7%[59 µM], JMJD2A Tudor inconclusive, PI5P4K alpha inh 23.5, HP1b binding inh -15.4%, BAZ2B block 31.6µM* and PLK1 PBD block -0.4%.
For CC1CCCCN1CCCNC(=O)c1ccc2c(c1)sc1nc(-c3ccc(F)cc3)cn12 (centres undefined) the results were G9a block 1.3%[59 µM], JMJD2A Tudor -15.8%, HP1b binding inh 15.2% and BAZ2B block 2.4%.
Cc1cccc(N2CCN(c3ccc4cc(S(=O)(=O)N5CCCCC5)ccc4n3)CC2C)c1 (centres undefined) was read as G9a block 25.1µM*, JMJD2A Tudor inconclusive, PI5P4K alpha inh 0.7, HP1b binding inh 41.4%, BAZ2B block -18.4%[57.1 µM] and PLK1 PBD block 2.9%.
For COc1cc(/C=C2\SC(=O)N(c3ccccc3Cl)C2=O)cc([N+](=O)[O-])c1O the results were G9a block 11.2µM*, JMJD2A Tudor 35.5µM*, PI5P4K alpha inh -53.4*, HP1b binding inh inconclusive, BAZ2B block 25.1µM* and PLK1 PBD block inconclusive.
`COc1cc(C(=O)N2CCN(C)C(C)C2)ccc1OC1CCN(C(C)=O)CC1` (centres undefined) gave G9a block -38.4%, JMJD2A Tudor 10.3%, PI5P4K alpha inh -7.1, HP1b binding inh 35.5%, BAZ2B block -2.7% and PLK1 PBD block 3.3%.
Screening CCCNS(=O)(=O)c1cc(-c2nnc3c4ccccc4c(C)nn23)ccc1OC returned G9a block 4.8%[59 µM], JMJD2A Tudor 0.0%, HP1b binding inh 23.9% and BAZ2B block -1.7%.
For Cc1cc(S(=O)(=O)Nc2ccc(N3CCOCC3)cc2)ccc1Br the results were G9a block 39.8µM*, JMJD2A Tudor inconclusive, PI5P4K alpha inh -5.2, HP1b binding inh -0.4%, BAZ2B block inconclusive and PLK1 PBD block -5.2%.
C=C1CCN(C(Cc2ccccc2)C(=O)Nc2ccc(OC)cc2)S(=O)(=O)c2ccccc21 (centres undefined) was read as JMJD2A Tudor -31.7% and HP1b binding inh 4.5%.
`CCOC(=O)C1=NOC(COc2ccccc2C=O)C1` (centres undefined) gave G9a block 2.9%, JMJD2A Tudor inconclusive, PI5P4K alpha inh -7.2, HP1b binding inh -4.7%, BAZ2B block 10.2% and PLK1 PBD block 26.7µM*.
For Cn1cccc1C(=S)N=P(C1CCCCC1)(N1CCOCC1)N1CCOCC1 the results were G9a block 8.91µM*, JMJD2A Tudor 35.5µM*, HP1b binding inh inconclusive, BAZ2B block -27.8% and PLK1 PBD block -29.5%.
For O=C(Nc1ccc(CN2CCOCC2)cc1)c1ccc2ccccc2c1 the results were JMJD2A Tudor -15.8%, PI5P4K alpha inh 1.6, HP1b binding inh 11.6%, BAZ2B block -13.9% and PLK1 PBD block 1.0%.
Screening Cc1cccc(C)c1NC(=O)C1(C)CN(S(C)(=O)=O)CC(=O)N1CCCN1CCOCC1 (centres undefined) returned PI5P4K alpha inh 3.3 and PLK1 PBD block -7.9%.
CCn1c(COc2ccc3c(c2)OCO3)nnc1SCC(=O)c1ccc(Cl)cc1 was read as G9a block 50.1µM*, JMJD2A Tudor -10.1%, PI5P4K alpha inh -2.1, HP1b binding inh 18.0%, BAZ2B block -0.8% and PLK1 PBD block -9.0%.
`Cc1ccc(S(=O)(=O)N2CCN(C(=O)CCn3nc(C)c(C)c3C)CC2)cc1C` gave G9a block 26.5%, JMJD2A Tudor -17.7%, PI5P4K alpha inh 0.6, HP1b binding inh 5.0%, BAZ2B block 1.1% and PLK1 PBD block -5.5%.
For COc1ccc(NC(=O)CN(C)C(=O)c2cccc(Oc3ccccc3)c2)cc1 the results were G9a block inconclusive, JMJD2A Tudor -22.0%, PI5P4K alpha inh -1.0, HP1b binding inh 22.6%, BAZ2B block 1.8% and PLK1 PBD block -13.3%.
`Cc1ccc(NC(=O)Cn2c(=O)n(CCCCC(=O)NCc3ccc4c(c3)OCO4)c(=O)c3ccccc32)cc1` gave G9a block -10.8%[59 µM], JMJD2A Tudor -7.2%, HP1b binding inh 35.6% and BAZ2B block -13.9%.
